{"source": "PubChem BioAssay (EPA / NIEHS)", "note": "Activity calls are given as the source filed them. How the source made its calls: active means hit-call score of the fitted dose curve at least 0.9, where 1 is the maximum; inactive means score below 0.9."}
{"assay": "ATG_GLI_CIS: Attagene CIS-FACTORIAL HepG2 Assay for human Zinc Finger Protein GLI1 (AID 2282945)", "conditions": "HepG2, Attagene cis-factorial reporter mRNA, GLI element; actives raise or lower the signal", "procedure": "ATG_CIS is a cell-based, multiplexed-readout assay that uses HepG2, a human liver cell line, with measurements taken at 24 hours after chemical dosing in a 24-well plate.ATG_GLI_CIS is one of 52 assay component(s) measured or calculated from the ATG_CIS assay. It is designed to make measurements of mRNA induction, a form of inducible reporter, as detected with fluorescence intensity signals by Reverse transcription polymerase chain reaction (RT-PCR) and Capillary electrophoresis technology.Data from the assay component ATG_GLI_CIS was analyzed into 1 assay endpoint. This assay endpoint, ATG_GLI_CIS, was analyzed with bidirectional fitting relative to DMSO as the negative control and baseline of activity. Using a type of inducible reporter, measures of mRNA for gain or loss-of-signal activity can be used to understand the reporter gene at the transcription factor-level as they relate to the gene GLI1. Furthermore, this assay endpoint can be referred to as a primary readout, because this assay has produced multiple assay endpoints where this one serves a reporter gene function. To generalize the intended target to other relatable targets, this assay endpoint is annotated to the dna binding intended target family, where the subfamily is zinc finger.\nHuman liver HepG2 cells are transiently transfected with multiple reporter transcription units (MRTUs) in 6-well plates using FuGene 6 reagent (Roche; 3 ml FuGene/1 mg DNA). The MRTU constructs are regulated by a cis-regulating element (promoter). […] A major difference between the CIS and TRANS system is that in CIS activities of endogenous TFs are measured, whereas the TRANS assay evaluates changes in activities of exogenous, chimeric NR-Gal4 proteins. […] At the end of 24 hour incubation, total RNA was isolated using TriZol reagent (Invitrogen). The isolated RNA is then reverse-transcribed using oligo(dT) primer and Mo-MLV reverse transcriptase (Invitrogen) with DNAse I (Ambion) treatment for 30 min. The one-tenth of the produced cDNA was amplified by PCR using Taq DNA polymerase (Invitrogen) and two reporter sequence-specific primers. The PCR products were fluorescently labeled by primer extension with 6-arboxyfluorescein (6-FAM) 5'-labeled reporter sequence-specific primer (2 min at 95 C, 20 s at 68 C and 10 min at 72 C) and these products were digested with 5U of HpaI (New England Biolabs) for 2h at 37 C. The fragments were purified using Qiaquick PCR columns (Qiagen), analyzed on an ABI 3130xL genetic analyzer (Applied Biosystems) with peak positions identified by using a set of X-rhodamine (ROX)-labeled MapMarker1000 molecular weight standards (BioVentures). The raw capillary electrophoresis data was processed using Attagraph software (Attagene)."}
{"smiles": "Oc1cccc2ccccc12", "outcome": "inactive"}
{"smiles": "CCCC(=O)OC", "outcome": "inactive"}
{"smiles": "CC(O)(P(=O)(O)O)P(=O)(O)O", "outcome": "inactive"}
{"smiles": "CC(C)CC(=O)O", "outcome": "inactive"}
{"smiles": "OCCc1ccccn1", "outcome": "inactive"}
{"smiles": "CCOC(=O)CC(=O)OCC", "outcome": "inactive"}
{"smiles": "Cc1cc(-n2nc3ccc(Cl)cc3n2)c(O)c(C(C)(C)C)c1", "outcome": "inactive"}
{"smiles": "CCCCCCCCCCCCCCCCCC[N+](C)(C)C", "AC50": "43.6 µM (active)"}
{"smiles": "C=CN1CCCCCC1=O", "outcome": "inactive"}
{"smiles": "CCCCC(CC)COC(=O)CS", "note": "(stereo not given)", "outcome": "inactive"}
{"smiles": "CCC(C)=NO", "outcome": "inactive"}
{"smiles": "c1ccc2c(c1)Oc1ccccc1S2", "AC50": "173 µM (active)"}
{"smiles": "CCC(=O)OCc1ccc(OC)cc1", "outcome": "inactive"}
{"smiles": "CCC(C)NC(N)=O", "note": "(stereo not given)", "outcome": "inactive"}
{"smiles": "CCCCCCCCCCCCCC", "outcome": "inactive"}
{"smiles": "F[B-](F)(F)F", "outcome": "inactive"}
{"smiles": "Cc1ccccc1S(N)(=O)=O", "outcome": "inactive"}
{"smiles": "O=C(O)Cc1c[nH]c2ccccc12", "outcome": "inactive"}
{"smiles": "CC(=O)c1nccs1", "outcome": "inactive"}
{"smiles": "Cc1cc2nc3c(=O)[nH]c(=O)nc-3n(C[C@H](O)[C@H](O)[C@H](O)CO)c2cc1C", "outcome": "inactive"}
{"smiles": "Clc1ccccn1", "outcome": "inactive"}
{"smiles": "CNC(=C[N+](=O)[O-])NCCSCc1csc(CN(C)C)n1", "outcome": "inactive"}
{"smiles": "CN(C)c1ccc(C(c2ccccc2)c2ccc(N(C)C)cc2)cc1", "outcome": "inactive"}
{"smiles": "CCCN[C@H]1CCc2nc(N)sc2C1", "outcome": "inactive"}
{"smiles": "CCCOCCC", "outcome": "inactive"}
{"smiles": "CC(=O)Nc1c(I)c(NC(C)=O)c(I)c(C(=O)O)c1I", "outcome": "inactive"}
{"smiles": "NC(=O)c1ccc(N)cc1", "outcome": "inactive"}
{"smiles": "OCCOCCOCCOCCOCCO", "outcome": "inactive"}
{"smiles": "O=C(O)c1cc(Cl)cc(Cl)c1O", "outcome": "inactive"}
{"smiles": "O=C1CCCCCCCCCCCCCC1", "outcome": "inactive"}
{"smiles": "CCC(C)(CCC(C)C)C(=O)O", "note": "(stereo not given)", "outcome": "inactive"}
{"smiles": "O=C(O)/C=C\\C(=O)O", "outcome": "inactive"}
{"smiles": "CCCCCCCC#N", "outcome": "inactive"}
{"smiles": "CCCCCCC1CCCC(=O)O1", "note": "(stereo not given)", "outcome": "inactive"}
{"smiles": "CNC[C@H](O)[C@@H](O)[C@H](O)[C@H](O)CO", "outcome": "inactive"}
{"smiles": "C/C=C(\\C)C(=O)OCC/C=C\\CC", "outcome": "inactive"}
{"smiles": "O=C(O)/C=C/C(=O)O", "outcome": "inactive"}
{"smiles": "Cc1cc(O)cc(C)c1Cl", "outcome": "inactive"}
{"smiles": "CCOC(=O)c1ccccc1", "outcome": "inactive"}
{"smiles": "COc1c2occc2cc2ccc(=O)oc12", "outcome": "inactive"}
